Among the data in publication PMC12136788 are binding signal values, retold here.

Whole data set: some 24,000 sequences, median “enrichment r” near 0.99, cut for the highest 2% near 3.7. A selection follows.

T1: UNK ZnF1-3 (human, UniProt Q9C0B0 31-174)
T1 sequence: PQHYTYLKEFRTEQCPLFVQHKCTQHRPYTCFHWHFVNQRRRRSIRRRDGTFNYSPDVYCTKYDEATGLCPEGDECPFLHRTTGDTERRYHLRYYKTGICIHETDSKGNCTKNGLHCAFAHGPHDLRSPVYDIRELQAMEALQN

B1: chr4:17845017:17845018:+_ENSG00000109805_ENST00000514176|hu_mus|hu_hu_hu_mus_False|1_58 (ssRNA)
RNA: GGGAGUUCUACAGUCCGACGAUCGCUCUCUUAACUUGUAUCUUCAUUAAGGAACUCUGCAAGGUUAAGUUUACUUUUUCUAGUGCUAGCUGUUUUGGCUCGUCUGGGUAAUCUCAUCUUCAUUUCUGAUGGUGGUUUGGAACUCAACAGAGGAUUGAGCAUCA
B2: chr6:146524949:146524950:-_ENSMUSG00000040250_ENSMUST00000032427|mus_hu|FALSE|FALSE (ssRNA)
RNA: GGGAGUUCUACAGUCCGACGAUCCUGCCUGCAAGAUUCUGCCAUAUAAGGGCAGUGAUCCACAACAAACACUGUUUUAUGAGAUUCAGAAAAAAUCUUCAUUUUGUUUUAACUUUCGUGCCUGGUCCUGCAGUGAAAACGAACCAACAGAGGAUUGAGCAUCA
B3: chr17:73774127:73774128:-_ENSG00000132475_ENST00000254810|hu_mus|motif|central (ssRNA)
RNA: GGGAGUUCUACAGUCCGACGAUCUGACAAGACUCCCCACCACUUGUGAAUGUAAAACAUUUAAUUUAAAAAUGUUGAACACGGCAAUAUAUAAAAUAGCUAUUAUAAAUGCACAUAGUGUAUUCUAUAGCUGCCAGGUUUACUCAACAGAGGAUUGAGCAUCA
B4: chr9:95013113:95013114:-_ENSG00000196305_ENST00000443024|hu_hu|hu_hu_hu_mus_False|68_108 (ssRNA)
RNA: GGGAGUUCUACAGUCCGACGAUCCUCAGUGAGAAAAGGCGUGUAAGGGGCCAUCAGUCUGCACAGAGAAAGCAGAACACUGAACAGUGUCUCCAGAGCCAUGACACAGUCUUCCACCCCACUCUCACCCUUUAACCUCCUCCUCAACAGAGGAUUGAGCAUCA
B5: chr8:41367971:41367972:+_ENSG00000147533_ENST00000520817|hu_hu|motif|central (ssRNA)
RNA: GGGAGUUCUACAGUCCGACGAUCAAUAUACAGUAUUAUUCCUAUCAAAUUUUUUUCUCAUAAGUUAUAUUUAUAACAAAACGGUAAUUAAAAUAUUUUUUAUACCUGCUUAUUCCAUAUCCAGGGACACAGCGGGAACAUUUACAACAGAGGAUUGAGCAUCA
B6: chr4:4237396:4237397:-_ENSG00000132406_ENST00000382753|hu_hu|motif|central (ssRNA)
RNA: GGGAGUUCUACAGUCCGACGAUCUAAAACUUCACAUUAGGAAAUGCUAAAAACCCAGUAAUGUACAUAAUGAUAAAAUCGGAAGUGAUGAGAAAACAUAAAAUAUUUUCAUUUGGUCCUGUCACCUAACAAAACUAUCAUAAACAACAGAGGAUUGAGCAUCA
B7: chr18:77696836:77696837:-_ENSMUSG00000025427_ENSMUST00000026494|mus_hu|FALSE|FALSE (ssRNA)
RNA: GGGAGUUCUACAGUCCGACGAUCCCUCAGAGGAUACCGGCUGGGUGGGCUGAGGUUGUGGGAGGAGCGAGGGAGGAGGAAAGGCAGGUUCAUGAUGGAGAGGCAGGGUUGUGGUGGGGGCGGGGGGGUGCCAAGUGUAGCAAGCAACAGAGGAUUGAGCAUCA
B8: chr8:35901500:35901501:-_ENSMUSG00000031529_ENSMUST00000033929|mus_mus|FALSE|FALSE (ssRNA)
RNA: GGGAGUUCUACAGUCCGACGAUCUAUAUAACAUGAUCUGUCUUUGUGUGUGGGACAGCCUGUUCCUCCUCCAAUUCCAUAAACAUACUGAUUGCUUUUUGAGGAGUUUUCAGCAAAGUAAAUUCCAGCUCCAAACAUCCCUCCCAACAGAGGAUUGAGCAUCA
B9: chr2:9728443:9728444:-_ENSG00000134308_ENST00000238081|hu_mus|motif|central (ssRNA)
RNA: GGGAGUUCUACAGUCCGACGAUCCUGCAUCUCCUUCUUGCUUAUAUCAAACGCCUCUUGGUAGGCUCCUUGGGAAUUUUCGGUUGUUUGUUUUCGAUCAUCGCCACAAGCUACUUCAGCAAGAUACCGGAAAUAAUCUCCCUUCAACAGAGGAUUGAGCAUCA
B10: 30602309_30602429_1961_3pUTR_ENSG00000107951_ENST00000263063|human|control|control (ssRNA)
RNA: GGGAGUUCUACAGUCCGACGAUCCGCCACACUCCACAGCUGAUGUUUUAAUAAAGUGCCACUGAGUAUCAGACUGAUCAAACUGAAAACAUCCCAGAACUUCAGACCAGGUUAAGGGGGCCAAUGAGAAGAUCAUGAAAAGUGCAACAGAGGAUUGAGCAUCA
B11: chr4:42003652:42003653:+_ENSG00000014824_ENST00000513699|hu_hu|motif|central (ssRNA)
RNA: GGGAGUUCUACAGUCCGACGAUCGGUACCAAUAUAUGGAUGACUACAGGGAACCAUGUUUGAAAAGCUUCCAAAUGUCACGGAAUUCUGCCACUCCUGGCGGUCGCUGGGAUUACAGGCCGCCGCCCUGCAUCGCAGACGGAGCAACAGAGGAUUGAGCAUCA
B12: 22790091_22790211_509_ncRNA_ENSMUSG00000026784_ENSMUST00000139472|mouse|control|control (ssRNA)
RNA: GGGAGUUCUACAGUCCGACGAUCAUGACUGGAGUUUGAUGAAGAAAGAACUGACUACUCAGACACCUGUCUCCCCACCGUGUGUGACACACACUAUAAGUCCCUCAGUAAUGAUGACAAUGUCUUGUAUCCUCUUCAUUUUUACAACAGAGGAUUGAGCAUCA
B13: chr2:202488911:202488912:-_ENSG00000155755_ENST00000286196|hu_mus|hu_hu_hu_mus_False|88_98 (ssRNA)
RNA: GGGAGUUCUACAGUCCGACGAUCAUUGAAACAUUUUCAUAAUAUUGAGAGAUGUUUUCAGCAUUAUGUAACAAAAGCUCAAUUGUAAAUACAUGUAUCUUAUAAAAAUACACUUAAAAACACGAGUGGGGAGCGCAGGCGCCACAACAGAGGAUUGAGCAUCA
B14: chr16:94690476:94690477:+_ENSMUSG00000040785_ENSMUST00000117648|mus_mus|motif|central (ssRNA)
RNA: GGGAGUUCUACAGUCCGACGAUCAGAAAUGUAAUGUAUUCAAGGUUCACAUGUCUGUAUUUGCCACUGCCUACAGGUCACGGAAAAUACCUAGUUUUUGAAUAGUUUCUAAUACAGUUAGCUUGUUUUCAGGCCACAUUACAACAACAGAGGAUUGAGCAUCA

The experiment has as its target T1, UNK ZnF1-3. Description: nsRBNS (natural sequence RNA bind-n-seq); RBNS binding buffer (assumed for nsRBNS): 25 mM Tris pH 7.5, 150 mM KCl, 3 mM MgCl2, 0.01% Triton X-100, 500 ug/ml BSA, 20 U/ml SUPERase-In, 4 C; UNK is unkempt and MSI1 is Musashi-1; names of the RNAs are library labels; protein concentration not given here; high values mean tight binding.
In turn, B1 displayed a binding signal of 0.331 enrichment R. In turn, B2 came in with a binding signal of 1.02 enrichment R. Then B3, with 1.13 enrichment R; and B4, with 1.61 enrichment R; and B5, with 1.27 enrichment R.

In the case of B6, the binding signal was 1.05 enrichment R. Molecule B7 had a binding signal of 3.07 enrichment R. The result for B8 reads 1.03 enrichment R; that for B9, 0.873 enrichment R. Then B10, with 2.32 enrichment R; and B11, with 1.6 enrichment R; and B12, with 0.985 enrichment R. As for B13, the binding signal stood at 0.63 enrichment R. Then B14, with 0.656 enrichment R.
